Results as given in PubChem BioAssay (NCI).
Several values for one entry are separate records, joined by “and”; a condition that tells them apart may be missing. Equal values may be shown once. Compounds without any hit were thinned out: in the full panel of roughly 79,000, 15% have a hit. A structure can be active in one record and inactive in another. Activity calls are given as the source filed them. No stated cut-off is given here; in the data, active means growth inhibition above about 70%; inactive means the rest.

What was measured:
[1] = NCI Yeast Anticancer Drug Screen. Data for the wt1 strain (AID 149);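 further: 0% = growth of vehicle-treated wt1 cultures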; conditions: S. cerevisiae wt1 strain (SPY 50644) growth inhibition, stronger effect = higher value
Procedure, shortened: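 Readout: yeast growth inhibition, normalised to vehicle controls, in the wt1 strain exposed to test compounds.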

[2] = NCI Yeast Anticancer Drug Screen. Data for the rad50EPP+ strain (AID 151);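 further: 0% = growth of vehicle-treated control cultures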; conditions: S. cerevisiae rad50 mutant strain, stronger effect = higher value
Procedure, shortened: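 Read-out is yeast growth inhibition relative to vehicle; cells used were the rad50EPP+ strain.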

[3] = NCI Yeast Anticancer Drug Screen. Data for the mgt1 strain (AID 153); conditions: S. cerevisiae mgt1 mutant growth inhibition, stronger effect = higher value
Procedure, shortened: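 Measured: inhibition of mgt1 yeast growth by compound, normalized to vehicle-treated cultures.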

[4] = NCI Yeast Anticancer Drug Screen. Data for the rad50 strain (AID 155);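 further: 0% = growth of vehicle-only cultures of the same strain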; conditions: S. cerevisiae rad50 strain growth inhibition, stronger effect = higher value
Procedure, shortened: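 Compounds were tested on a yeast strain with an engineered DNA damage repair alteration; the reported value is growth inhibition normalised to vehicle treatment.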

[5] = NCI Yeast Anticancer Drug Screen. Data for the mec2-1 strain (AID 157); conditions: S. cerevisiae mec2-1 strain, stronger effect = higher value
Procedure, shortened: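 Using mec2-1 yeast: add compound, measure growth, express inhibition versus vehicle-treated cultures.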

[6] = NCI Yeast Anticancer Drug Screen. Data for the rad14 strain (AID 159);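 further: 0% = growth of vehicle-treated control cultures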; conditions: S. cerevisiae rad14 strain growth inhibition, stronger effect = higher value
Procedure, shortened: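 Compound-treated yeast with a defined DNA-repair lesion; growth inhibition normalised to vehicle-treated cultures.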

[7] = NCI Yeast Anticancer Drug Screen. Data for the sgs1 mgt1 strain (AID 161);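 further: 0% = growth of cultures given vehicle only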; conditions: S. cerevisiae sgs1 mgt1 strain, stronger effect = higher value
Procedure, shortened: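 This yeast growth screen uses a strain with defined DNA-repair lesions; compound-treated growth is compared with vehicle-treated growth.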

[8] = NCI Yeast Anticancer Drug Screen. Data for the CLN2oe strain (AID 163);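 further: 0% = growth of vehicle-only control cultures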; conditions: S. cerevisiae CLN2oe strain, stronger effect = higher value
Procedure, shortened: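 Whole-cell yeast growth assay. A strain engineered for altered cell-cycle control received compound, and inhibition relative to vehicle-treated cultures was recorded.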

[9] = NCI Yeast Anticancer Drug Screen. Data for the cln2 rad14 strain (AID 165);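 further: 0% = growth equal to vehicle treated cultures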; conditions: S. cerevisiae cln2 rad14 strain, stronger effect = higher value
Procedure, shortened: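 Yeast strain cln2 rad14, bearing defects in cell cycle control and DNA repair, serves as the test system; values reflect growth inhibition compared with vehicle.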

[10] = NCI Yeast Anticancer Drug Screen. Data for the bub3 strain (AID 167); conditions: S. cerevisiae bub3 mutant strain, stronger effect = higher value
Procedure, shortened: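 Growth of a checkpoint-deficient yeast mutant is measured after compound exposure. Values represent inhibition relative to vehicle.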

[11] = NCI Yeast Anticancer Drug Screen. Data for the wt2 strain (AID 169);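 further: 0% = growth of vehicle-treated yeast cultures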; conditions: S. cerevisiae wt2 strain growth inhibition, stronger effect = higher value
Procedure, shortened: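 Treated yeast vs. vehicle-treated yeast: growth inhibition determined.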

[12] = at 5.0 µM (retest, dose inferred, filed as 0.5)
[13] = at 50.0 µM (retest, dose inferred, filed as 5.0)

Measured: growth inhibition

COc1ccc2[nH]c3c(C)c4cc[n+](C)cc4c(C)c3c2c1
inactive: [1]; at 1.2 µM 18% and 15% | [1]; at 3.7 µM 45% and 16% | [1]; at 11.0 µM 45% and 26% | [1]; at 33.0 µM 43% and 41% | [1]; at 100.0 µM 43% and 63% | [2]; at 1.2 µM 39% and 24% | [2]; at 3.7 µM 64% and 62% | [3]; at 1.2 µM 15% and 2% | [3]; at 3.7 µM 28% and 12% | [3]; at 11.0 µM 26% and 24% | [3]; at 33.0 µM 38% and 29% | [3]; at 100.0 µM 39% and 55% | [4]; at 1.2 µM 22% and 7% | [4]; at 3.7 µM 35% and 34% | [4]; [12] 29% and 31% | [4]; at 11.0 µM 60% | [4]; at 50.0 µM 31.6% and 64.8% | [5]; at 1.2 µM 15% and 23% | [5]; at 3.7 µM 45% and 18% | [5]; [12] 9% and 3% | [5]; at 11.0 µM 53% and 27% | [5]; at 33.0 µM 44% and 36% | [5]; [13] 44% and 16% | [5]; at 50.0 µM 21.2% and 56.6% | [5]; at 100.0 µM 53% and 61% | [6]; at 1.2 µM 0% and 6% | [6]; at 3.7 µM 17% and 15% | [6]; at 11.0 µM 25% | [6]; at 33.0 µM 27% and 40% | [6]; at 100.0 µM 36% and 61% | [7]; [12] 18% and 28% | [7]; [13] 41% and 52% | [7]; at 50.0 µM 45.8% and 36.4% | [8]; at 1.2 µM 45% and -9% | [8]; at 3.7 µM 45% and 0% | [8]; at 11.0 µM 55% and -5% | [8]; at 33.0 µM 50% and 20% | [8]; at 100.0 µM 40% and 66% | [9]; [12] 2% and 24% | [9]; [13] 25% and 30% | [9]; at 50.0 µM 39.2% and 23.3% | [10]; at 1.2 µM 18% and 8% | [10]; at 3.7 µM 30% and 22% | [10]; [12] 19% and 2% | [10]; at 11.0 µM 28% and 23% | [10]; at 33.0 µM 33% and 32% | [10]; [13] 50% and 20% | [10]; at 50.0 µM 22.9% and 34.1% | [11]; at 1.2 µM -13% and -31% | [11]; at 3.7 µM -14% and -11% | [11]; at 11.0 µM -15% and -11% | [11]; at 33.0 µM -13% and 14%
active: [2]; at 11.0 µM 70% and 73% | [2]; at 33.0 µM 73% and 82% | [2]; at 100.0 µM 87% and 89% | [4]; at 33.0 µM 78% and 88% | [4]; [13] 85% and 82% | [4]; at 100.0 µM 92% and 94%
30% (inactive) and 79% (active): [10]; at 100.0 µM
11% (inactive) and 73% (active): [11]; at 100.0 µM
